Test results from PubChem BioAssay (NCI).
Several values for one entry are separate records, joined by “and”; a condition that tells them apart may be missing. Equal values may be shown once. The panel holds about 83,000 compounds, 20% with a hit somewhere; the sample as a whole holds those more often.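 48-hour exposure, single concentration, 96-well plates; percent growth endpoint where 0 means no net growth. Active: below 10.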 Activity calls are given as the source filed them.

Columns and labels:
Experiment in all cases: NCI-60 one-dose screen, 48 h (100 = growth as untreated, 0 = no growth, -100 = all killed)
Details in all cases: 10 µM unless noted
[1] = tested on: SK-MEL-2 melanoma
[2] = tested on: EKVX NSCLC
[3] = tested on: SN12C renal
[4] = tested on: UO-31 renal
[5] = tested on: TK-10 renal
[6] = tested on: ACHN renal
[7] = tested on: CAKI-1 renal
[8] = tested on: A498 renal
[9] = tested on: CCRF-CEM leukemia
[10] = tested on: MOLT-4 leukemia
[11] = tested on: RPMI-8226 leukemia
[12] = tested on: OVCAR-8 ovarian
[13] = tested on: OVCAR-5 ovarian
[14] = tested on: OVCAR-4 ovarian
[15] = tested on: SK-OV-3 ovarian
[16] = tested on: IGROV1 ovarian
[17] = tested on: OVCAR-3 ovarian
[18] = tested on: HS 578T breast
[19] = tested on: NCI/ADR-RES ovarian
[20] = tested on: SR leukemia

Structure (SMILES)	growth [1]	growth [2]	growth [3]	growth [4]	growth [5]	growth [6]	growth [7]	growth [8]	growth [9]	growth [10]	growth [11]	growth [12]	growth [13]	growth [14]	growth [15]	growth [16]	growth [17]	growth [18]	growth [19]	growth [20]
ClC/C=C/CSc1ncnc2nc[nH]c12	5.9% (active) and 112% (inactive)	105% (inactive) and 104% (inactive)	105% (inactive) and 100% (inactive)	85.9% (inactive) and 87.1% (inactive)	108% (inactive)	103% (inactive) and 99.2% (inactive)	106% (inactive) and 111% (inactive)	91.4% (inactive) and 117% (inactive)	90.7% (inactive)	93.7% (inactive) and 85.3% (inactive)	98.7% (inactive)	106% (inactive)	112% (inactive) and 104% (inactive)	108% (inactive) and 99% (inactive)	95% (inactive) and 107% (inactive)	113% (inactive) and 101% (inactive)	119% (inactive) and 114% (inactive)	105% (inactive) and 119% (inactive)	106% (inactive) and 108% (inactive)	
CCOc1ccc2cc(-c3nn(CC4CCN(C)CC4)c4ncnc(N)c34)ccc2c1	108% (inactive)	101% (inactive) and 56.5% (inactive)	83.7% (inactive)	60.7% (inactive) and 62.9% (inactive)	70.9% (inactive) and 77.8% (inactive)	96.5% (inactive) and 53.9% (inactive)	87.6% (inactive) and 85.5% (inactive)	74% (inactive) and 23.7% (inactive)	90.7% (inactive) and 3.75% (active)	70.1% (inactive) and -4.41% (active)	75.9% (inactive) and 2.42% (active)	94.4% (inactive) and 65.2% (inactive)	88.4% (inactive) and 80.8% (inactive)	91.4% (inactive) and 70.5% (inactive)		81.5% (inactive) and 61.3% (inactive)	97.8% (inactive) and 59.3% (inactive)	79.3% (inactive) and 35.8% (inactive)	93.7% (inactive) and 63.1% (inactive)	
Nc1n[nH]c(=S)n1-c1ccc(Cl)cc1	99.9% (inactive)	106% (inactive)	100% (inactive)	89% (inactive)	92.6% (inactive)	103% (inactive)	119% (inactive)	109% (inactive)	96.7% (inactive)		80.8% (inactive)	100% (inactive)	98.6% (inactive)	99.5% (inactive)		110% (inactive)	100% (inactive)	100% (inactive)	100% (inactive)	96.6% (inactive)
CCN(CC)CCc1nc(-c2ccccc2)no1	98% (inactive) and 104% (inactive)	90.6% (inactive) and 98.4% (inactive)	68% (inactive) and 80.8% (inactive)	65.9% (inactive) and 68.2% (inactive)	85.1% (inactive) and 107% (inactive)	83.2% (inactive) and 110% (inactive)	92.3% (inactive) and 88.2% (inactive)	108% (inactive) and 110% (inactive)	44.2% (inactive) and 90.8% (inactive)	101% (inactive)	60.9% (inactive) and 98.7% (inactive)	83.9% (inactive) and 94.4% (inactive)	98.6% (inactive) and 114% (inactive)	76.7% (inactive) and 103% (inactive)		78.7% (inactive) and 112% (inactive)	73.2% (inactive) and 112% (inactive)		89.8% (inactive) and 99.4% (inactive)	
CC1CCCc2sc3nc(NNC(=O)c4cnccn4)n(-c4ccccc4)c(=O)c3c21 (configuration not stated)	11.3% (inactive) and 25.1% (inactive)	14.8% (inactive) and 7.14% (active)	20% (inactive) and 16.7% (inactive)	8.23% (active) and 5.71% (active)	30.3% (inactive) and 37.9% (inactive)	8.58% (active) and 19.9% (inactive)	5.81% (active) and 0.832% (active)	27.8% (inactive)		5.36% (active) and 10.6% (inactive)	24.4% (inactive) and 11.4% (inactive)	12% (inactive) and 9.28% (active)	29.6% (inactive) and 36.6% (inactive)	-3.93% (active) and -20.4% (active)	17% (inactive) and -9.04% (active)	16.9% (inactive) and 14.1% (inactive)	0.919% (active) and -3.1% (active)	49.1% (inactive) and 38.1% (inactive)	3.02% (active) and 5.41% (active)	1.65% (active) and 26.4% (inactive)
CC12CCC(CC1)C(C)(C)O2	90.7% (inactive)	97.6% (inactive)	103% (inactive)	87.4% (inactive)	93.8% (inactive)	104% (inactive)	91.4% (inactive)	92.7% (inactive)		103% (inactive)	103% (inactive)	111% (inactive)	94.3% (inactive)	113% (inactive)	104% (inactive)	103% (inactive)	121% (inactive)	102% (inactive)	108% (inactive)	88.8% (inactive)
O=C1OC2(c3ccccc31)c1ccc(O)c(O)c1Oc1c2ccc(O)c1O	85.1% (inactive)	105% (inactive) and 128% (inactive)	98.8% (inactive) and 103% (inactive)	90.2% (inactive) and 87.8% (inactive)	105% (inactive) and 101% (inactive)	101% (inactive) and 113% (inactive)	104% (inactive) and 114% (inactive)	114% (inactive) and 97.9% (inactive)		95.4% (inactive) and 121% (inactive)	113% (inactive) and 109% (inactive)	107% (inactive)	92.1% (inactive) and 115% (inactive)	89.7% (inactive) and 108% (inactive)	106% (inactive) and 98.8% (inactive)	117% (inactive) and 124% (inactive)	98.7% (inactive) and 107% (inactive)	112% (inactive) and 132% (inactive)	107% (inactive) and 104% (inactive)	-17.7% (active) and 101% (inactive)
c1ccc2cc(C[n+]3ccn(Cc4ccc5ccccc5n4)c3)ccc2c1	-35.6% (active) and -4.1% (active)	15.9% (inactive) and 69% (inactive)	2.29% (active) and 11.9% (inactive)	98% (inactive) and 86.4% (inactive)	-27% (active) and 80.5% (inactive)	86.3% (inactive) and 102% (inactive)	96.2% (inactive)	49.1% (inactive) and 61.6% (inactive)		0.992% (active) and 34% (inactive)	3.76% (active) and 13.1% (inactive)	1.74% (active) and 23.8% (inactive)	13.4% (inactive) and 50.9% (inactive)	11.5% (inactive) and 33.7% (inactive)	-11.7% (active) and 34.2% (inactive)	11.6% (inactive) and 25.1% (inactive)	-1.69% (active) and 21.7% (inactive)	27.8% (inactive) and 33% (inactive)	103% (inactive) and 102% (inactive)	-3.69% (active) and 31.5% (inactive)
CCC(O)c1ccccc1 (configuration not stated)	104% (inactive)	94.1% (inactive) and 110% (inactive)	98.1% (inactive) and 96.2% (inactive)	98.8% (inactive) and 91.3% (inactive)	113% (inactive) and 111% (inactive)	107% (inactive) and 111% (inactive)	-23.1% (active) and 97% (inactive)	88.5% (inactive) and 92.8% (inactive)		98.1% (inactive) and 78.8% (inactive)	192% (inactive)	101% (inactive) and 96.1% (inactive)	106% (inactive) and 108% (inactive)	103% (inactive) and 107% (inactive)	121% (inactive) and 105% (inactive)	109% (inactive) and 108% (inactive)	112% (inactive) and 109% (inactive)	81.8% (inactive) and 93.6% (inactive)	112% (inactive) and 118% (inactive)	100% (inactive) and 94.1% (inactive)
